# Results: PubChem BioAssay (NCATS)
# Records with an inconclusive call do not appear. Entries that show only a call come without a potency. The source made the active and inactive calls. Calls follow the shape of the dose curve; as a rule, active = well fitted curve in the direction sought with a large enough effect; inconclusive = small, poorly fitted or top-dose-only effect, or another doubt; inactive = no such curve, though single readings can be large; an effect the other way counts as inactive or inconclusive.
# Columns and labels:
# Furin (Homo sapiens) = Furin (Homo sapiens) (UniProt P09958); experiment: Furin counterscreen qHTS for Zika virus inhibitors (AID 1347149); also: nearly all actives have a fitted effect of over 70% in size; also: potency is read from the fitted curve at half-maximal effect
# Chain of Furin (Homo sapiens) (P09958 whole entry, looked up): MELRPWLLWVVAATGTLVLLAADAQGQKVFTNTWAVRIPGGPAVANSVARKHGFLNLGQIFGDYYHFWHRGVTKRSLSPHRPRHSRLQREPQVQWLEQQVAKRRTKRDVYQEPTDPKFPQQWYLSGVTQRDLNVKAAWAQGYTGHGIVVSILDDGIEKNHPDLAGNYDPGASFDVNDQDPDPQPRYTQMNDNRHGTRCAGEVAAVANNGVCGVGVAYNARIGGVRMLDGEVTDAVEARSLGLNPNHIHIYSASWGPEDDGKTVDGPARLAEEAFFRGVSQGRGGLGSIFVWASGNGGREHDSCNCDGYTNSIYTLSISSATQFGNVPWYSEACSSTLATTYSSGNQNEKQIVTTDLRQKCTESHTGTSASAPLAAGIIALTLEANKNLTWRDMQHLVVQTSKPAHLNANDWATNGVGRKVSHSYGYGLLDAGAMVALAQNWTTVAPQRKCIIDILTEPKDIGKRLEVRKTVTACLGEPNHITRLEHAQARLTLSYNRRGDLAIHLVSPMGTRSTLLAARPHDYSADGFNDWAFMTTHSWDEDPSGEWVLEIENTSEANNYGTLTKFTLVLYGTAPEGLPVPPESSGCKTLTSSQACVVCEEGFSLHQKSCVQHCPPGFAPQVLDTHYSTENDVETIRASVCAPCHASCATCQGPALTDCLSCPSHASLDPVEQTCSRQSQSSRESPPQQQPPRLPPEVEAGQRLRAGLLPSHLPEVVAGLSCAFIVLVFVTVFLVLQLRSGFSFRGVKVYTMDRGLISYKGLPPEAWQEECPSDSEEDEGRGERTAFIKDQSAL
# In short: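 Fluorogenic cleavage of BOC-RVRR-AMC (2 microM final, Km ~15 µM) was monitored (ex 340, em 450 nm) at 37C after 15 min RT preincubation of 5 nM furin with compounds in HEPES pH 7.0 buffer with CaCl2 and Triton X-100. Percent inhibition was fitted to a 4-parameter Hill curve.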
# [1] = system: Zika virus NS2B-NS3 protease (unlinked); experiment: Optimization of GU AMC qHTS for Zika virus inhibitors: Unlinked NS2B-NS3 protease assay (AID 1347151); also: series mostly up to about 52 µM; nearly all actives have a fitted effect of over 80% in size
# In short: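 Noncovalent complex of NS2B hydrophilic domain and NS3 protease domain, 25 nM final, in 10 mM Tris-HCl pH 8.0, 0.01% Tween 20. AMC fluorescence change over 15 min at room temperature was fitted to a 4-parameter Hill equation.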
# [2] = Vero cells viability qHTS for Zika virus inhibitors (AID 1347167)
# In short: (§1)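 Cells seeded at 2.5 x 10^5 cells/mL in DMEM with 4% FBS and attached overnight at 37 degrees C, then exposed to compound for 24 to 48 hours. Viability read as ATP content by CellTiter Glo luminescence.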
# [3] = HepG2 cells viability qHTS for Zika virus inhibitors (AID 1347168)
# In short: as §1
# [4] = Tertiary RLuc qRT-PCR qHTS assay for Zika virus inhibitors (AID 1347169); also: top concentration of the series differs between compounds; nearly all actives have a fitted effect of over 55% in size
# In short: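 Vero cells (1,000 per well) plated overnight at 37 degrees C, treated with compound in DMSO, then infected with recombinant ZIKV-RLuc (Cambodian) at MOI 1-2 for 48-72 hrs. Live-cell Renilla luciferase substrate added; luminescence read after 1-1.5 hrs.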
# [5] = biological target: Phospholipid hydroperoxide glutathione peroxidase GPX4 (Homo sapiens) (UniProt P36969); experiment: Primary qHTS Assay for Inhibitors of Recombinant Selenoprotein Glutathione Peroxidase 4 (GPX4) (AID 1845192); settings: outcome: dose series up to 50 µM unless noted; also: series mostly up to about 50 µM; nearly all actives have a fitted effect of over 65% in size
# Chain of Phospholipid hydroperoxide glutathione peroxidase GPX4 (Homo sapiens) (P36969 whole entry, looked up): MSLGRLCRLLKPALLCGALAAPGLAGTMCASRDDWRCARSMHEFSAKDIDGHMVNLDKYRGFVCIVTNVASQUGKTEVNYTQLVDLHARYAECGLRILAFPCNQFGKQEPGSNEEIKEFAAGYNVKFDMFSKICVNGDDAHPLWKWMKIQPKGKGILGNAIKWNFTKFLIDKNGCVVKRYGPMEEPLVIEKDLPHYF
# In short: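 GR-coupled assay: recombinant GPX4 preincubated 30 min with compound at room temperature; final 200 nM GPX4, 1 mM GSH, 0.5 mM cumene hydroperoxide, 0.5 mM NADPH, 100 nM GR, 0.01% BSA, pH 7.5 Tris. NADPH fluorescence (340/450 nm) read at 0 and 15 min.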
# [6] = system: Zika virus NS2B-NS3 protease (linked construct); experiment: Confirmatory screen NINDS AMC qHTS for Zika virus inhibitors (AID 1347152);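 also: AMC fluorescence gain from cleaved Bz-Nle-KRR-AMC substrate over 15 min; top concentration of the series differs between compounds; nearly all actives have a fitted effect of over 70% in size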
# In short: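 Purified NS2B-NS3 protease with NS2B hydrophilic domain linked to NS3 protease domain by flexible linker, 1 nM final in 10 mM Tris-HCl pH 8.0, 0.01% Tween 20. Compounds preincubated 15 min, room temperature; Bz-Nle-KRR-AMC 10 microM (Km 18.3 µM); 15-min fluorescence change, 4-parameter Hill fit.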
# [7] = system: Zika virus NS2B-NS3 protease (unlinked complex); experiment: Confirmatory screen GU AMC qHTS for Zika virus inhibitors (AID 1347153); also: nearly all actives have a fitted effect of over 70% in size
# In short: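 Noncovalent NS2B hydrophilic domain/NS3 protease complex (25 nM) in 10 mM Tris-HCl pH 8.0, 0.01% Tween 20 was preincubated 15 min at room temperature with compounds. Then 10 µM AMC substrate (Km 18.3 µM) was added; fluorescence was read over 15 min and fitted to a 4-parameter Hill equation.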
# [8] = ZIKV-mCherry secondary qHTS for Zika virus inhibitors (AID 1347158); also: top concentration of the series differs between compounds
# In short: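 After overnight seeding at 37 °C, Vero cells receive compound and then ZIKV-mCherry (MOI 1). Following 48-72 h infection, cells are fixed, counterstained with Hoechst, and imaged; percent infected cells is derived from an mCherry intensity cut-off of 450 RFU.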
# [9] = Confirmatory screen GU Rhodamine qHTS for Zika virus inhibitors qHTS (AID 1347157); also: nearly all actives have a fitted effect of over 70% in size
# In short: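 Compounds, tested up to 114 microM, were incubated for 15 minutes with 25 nM unlinked NS2B-NS3 protease at pH 8.0. Cleavage of 1.5 microM Rhodamine110 substrate was then followed by fluorescence for 15 minutes.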
# [10] = Confirmatory screen NINDS Rhodamine qHTS for Zika virus inhibitors (AID 1347161); also: nearly all actives have a fitted effect of over 60% in size; also: potency is read from the fitted curve at half-maximal effect
# In short: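 Aprotinin served as in-plate control. Conditions: 25 nM linked NS2B-NS3, pH 8.0 Tris buffer, titrated compounds, 15 min preincubation and 15 min reaction with 1.5 microM Rhod110 substrate at room temperature.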
# [11] = system: Zika virus NS2B-NS3 protease; experiment: Primary screen GU AMC qHTS for Zika virus inhibitors (AID 1347154)
# In short: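 Unlinked Zika NS2B hydrophilic domain–NS3 protease complex at 25 nM in 10 mM Tris-HCl pH 8.0, 0.01% Tween 20, with an AMC peptide substrate. Fluorescence change (340/450 nm) over 15 min at room temperature, normalized to controls, fitted to 4-parameter Hill.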
# [12] = system: Zika virus NS2B-NS3 protease (linked); experiment: 384 well plate NINDS AMC confirmatory qHTS for Zika virus inhibitors (AID 1347163);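 also: linked protease at 5 30 or 60 nM final depending on run; fluorescence of AMC released from Ac-VKTGKR-AMC peptide cleaved by the protease; top concentration of the series differs between compounds; nearly all actives have a fitted effect of over 50% in size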
# In short: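 Linked protease 5/30/60 nM final; cpds up to 1 mM final, ~15 min preinc. Substrate Ac-VKTGKR-AMC 30 microM final. RT, dark, 25 min; FI ex 355/em 460; normalized to no-enzyme/no-inhibitor ctrls.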
# [13] = Primary qHTS for small molecule stabilizers of the endoplasmic reticulum resident proteome: Secreted ER Calcium Modulated Protein (SERCaMP) assay (AID 1508630)
# In short: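 GLuc-SERCaMP-expressing SH-SY5Y cells, pretreated 16 h with compound, are challenged with thapsigargin to empty ER calcium stores; after 4 h, coelenterazine is added directly to the medium and luminescence is imaged.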
smiles,measurement,setting,value
C[S+](CC[C@H](N)C(=O)O)C[C@H]1O[C@@H](n2cnc3c(N)ncnc32)[C@H](O)[C@H]1O (some centres not stated),Potency,Furin (Homo sapiens),inactive
same,Potency,[1],inactive
same,Potency,[2],inactive
same,Potency,[3],inactive
same,Potency,[4],inactive
same,Potency,[5],inactive
O=C(O)c1ccc(-c2cccc(C(F)(F)F)c2)cc1,Potency,Furin (Homo sapiens),inactive
same,Potency,[6],inactive
same,Potency,[7],inactive
same,Potency,[8],inactive
O=C(O)c1cccc(-c2cc(C(F)(F)F)ccc2Cl)c1,Potency,Furin (Homo sapiens),inactive
same,Potency,[6],inactive
same,Potency,[7],inactive
same,Potency,[8],inactive
O=C(Nc1cccc2ccccc12)O[C@@H]1CO[C@H]2[C@@H]1OC[C@@H]2NS(=O)(=O)c1ccc2ccccc2c1,Potency,Furin (Homo sapiens),69.8 µM (active)
same,Potency,[6],inactive
same,Potency,[7],inactive
CCOC(=O)c1c(-c2ccccc2)oc2ccc(NS(=O)(=O)c3ccc(C(C)C)cc3)cc12,Potency,Furin (Homo sapiens),46.9 µM (active)
same,Potency,[9],inactive
O=C(CNC(=O)c1ccccc1)OC(C(=O)Nc1cc(C(F)(F)F)ccc1Cl)c1ccccc1 (configuration not stated),Potency,Furin (Homo sapiens),inactive
same,Potency,[9],inactive
same,Potency,[10],inactive
O=C(COc1ccccc1F)Nc1ccccc1C(=O)OCc1cc(=O)n2nc(C3CC3)sc2n1,Potency,Furin (Homo sapiens),inactive
same,Potency,[9],inactive
same,Potency,[10],inactive
CC1(C(=O)O)NCCc2cc(O)c(O)cc21 (configuration not stated),Potency,Furin (Homo sapiens),24.1 µM (active)
same,Potency,[11],10.6 µM (active)
same,Potency,[10],27.8 µM (active)
same,Potency,[12],inactive
same,Potency,[2],inactive
same,Potency,[3],inactive
same,Potency,[13],inactive
